Bioassay records from PubChem.
Compounds with a hit are over-represented: about 17% of the library has one in this group of screens.
DT40 TDP1 no CPT – qHTS for Inhibitors of human tyrosyl-DNA phosphodiesterase 1 (TDP1): qHTS in cells in absence of CPT. 420,000 compounds, 15% hits. Potency, µM (titrated, usually from 46.2 µM), inactives show top-dose activity change, negative = growth inhibition, hits mostly inhibitors. DT40 Tdp1-/- hTDP1 cells, no CPT, ATP luminescence, 48 h. AID 686978, 2013; further: on the % scale 0 is the no-effect control and ±100 the full control effect; nearly all actives have a fitted effect of over 55% in size
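Cells were dispensed at 400 per well, compounds added by pin tool, plates incubated ≥48 hr at 37 °C, then CellTiter-Glo added for 30 min at room temperature before luminescence reading. Line: DT40 Tdp1-/- complemented with hTDP1; camptothecin omitted.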
ATXN2 expr inh – Primary qHTS for Inhibitors of ATXN expression; HEK-293 ATXN2-luciferase reporter, luminescence, 24 h; Potency, µM (doses to about 57 µM), for inactives: at the top dose activity change, negative = inhibition, actives largely listed as inhibitors; 360,000 compounds, 0.72% hits; AID 1745845, 2022; further: on the % scale 0 is the no-effect control and ±100 the full control effect; nearly all actives have a fitted effect of over 55% in size
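ATXN2-luciferase reporter cells (luciferase flanked by upstream and downstream ATXN2 gene portions) were treated 24 h at 37 °C with compounds at up to 57 uM. SteadyGlo luminescence gave expression; GF-AFC fluorescence gave viability.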
ATXN viability – Viability Counterscreen for Primary qHTS for Inhibitors of ATXN expression. S2 cells (HEK-293 line with an ATXN2-luciferase reporter) viability, CellTiter-Fluor protease fluorescence, 24 h. AID 651635, 2014. Potency, µM (highest dose often 56.7 µM), most hits filed as cytotoxic. 400,000 compounds, 0.49% hits; further: nearly all actives have a fitted effect of over 40% in size
TGFb SMAD3 inh – qHTS for Inhibitors of TGF-b; HepG2 CAGA-GFP TGF-b/SMAD3 reporter, GFP fluorescence, 18 h; TGF-beta stimulated, 500 pg/mL final; Potency, µM (series often up to 46.1 µM), inactives show at the highest dose activity, negative = inhibition, actives largely listed as inhibitors; 410,000 compounds, 1.2% hits; AID 588855, 2011; further: on the % scale 0 is the no-effect control and ±100 the full control effect; nearly all actives have a fitted effect of over 65% in size
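Per well, imaged GFP fluorescence of HEPG2 CAGA-GFP cells gives the signal; cells get compound, then TGF-beta (500 pg/mL final), 18 h at 37 degrees C; %Activity versus -TGF-beta and +DMSO controls.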
HepG2 tox – qHTS for Inhibitors of TGF-b: Cytotox Counterscreen; Potency, µM (series often up to 46.1 µM), without a hit: at the highest dose activity change, negative = cytotoxicity, hits mostly cytotoxic; 410,000 compounds, 0.76% hits; HepG2 CAGA-GFP viability, ATP luminescence, 18 h; AID 588856, 2011
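CellTiter-Glo luminescence gave cytotoxicity after 18 hours at 37 degrees C. The cells were HepG2 CAGA-GFP in 1% FBS DMEM, stimulated with 500 pg/mL TGF-beta after compound addition. %Activity was normalised to no-cell wells (complete cell-killing) and DMSO (no toxicity), and curves were fitted and classified.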
DT40 TDP1 CPT – qHTS for Inhibitors of human tyrosyl-DNA phosphodiesterase 1 (TDP1): qHTS in cells in presence of CPT; 420,000 compounds, 12% hits; Potency, µM (titrated, usually from 46.2 µM), without a hit: at the top dose activity change, negative = growth inhibition, actives largely listed as inhibitors; chicken DT40 Tdp1-/-;hTDP1 cells + 20 nM CPT, ATP luminescence, 48 h; further: on the % scale 0 is the no-effect control and ±100 the full control effect; nearly all actives have a fitted effect of over 55% in size
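Chicken DT40 Tdp1-/- cells complemented with human TDP1, 400 cells/well, exposed to compounds plus 20 nM camptothecin for at least 48 h at 37 C; viability read as ATP content by CellTiter-Glo luminescence.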
Numbers without * were called inactive; i = inactive; ? = inconclusive; . = no result shown; [ ] = another dose, or the depositor's remark. The call rests on the fitted dose curve; in most records, active means well fitted curve in the direction sought with a large enough effect; inconclusive means small, poorly fitted or top-dose-only effect, or another doubt; inactive means no such curve, though single readings can be large; an effect the other way counts as inactive or inconclusive. Potency means the concentration at half of the fitted maximal effect.

SMILES | DT40 TDP1 no CPT | ATXN2 expr inh | ATXN viability | TGFb SMAD3 inh | HepG2 tox | DT40 TDP1 CPT
O=C(Cc1ccc(S(=O)(=O)N2CCOCC2)s1)Nc1ccc(N2CCOCC2)cc1 | -10% | 27% | i | 26% | 38% | 8%
c1ccc(-c2nnc3nc(N4CCCCC4)nc(N4CCCCC4)n23)cc1 | 15µM* | -16% | i | 0% | -28% | 18µM*
CCN(CC(=O)Nc1c(F)cccc1F)C(=O)CSC(=S)N1CCCC1 | -5% | 8% | i | 13% | 2% | -2%
CCOc1ccccc1OCCn1ncc2ccc(OC)c(OC)c2c1=O | -19% | 7% | i | 3% | -6% | -25%
CCN1CCN(c2nc(Nc3ccccc3)nc(N)c2[N+](=O)[O-])CC1 | -1% | -2% | i | ? | -9% | -8%
COc1ccc(Cc2nnc(SCC(=O)N3CCN(c4ccccc4)CC3)o2)cc1 | 23µM* | -10% | i | 2% | 2% | 23µM*
CC(=O)N1c2ccc(S(=O)(=O)NCC3CCC(C(=O)Nc4ccccc4C)CC3)cc2CC1C (stereo not drawn) | 21µM* | . | . | -27% | -27% | 26µM*
Cn1c(=O)n(C)c2cc(CNCc3ccccc3Cl)ccc21 | ? | 11% | i | 4% | -7% | ?
c1ccc(-c2nc(-n3ccnc3)nc(-n3ccnc3)n2)cc1 | 10µM* | . | . | 0% | -30% | 21µM*
O=C(Cn1cnc2ccccc2c1=O)N1CCN(c2ccccc2)CC1 | -8% | 2% | i | 16% | -17% | 8%
O=C(c1ccco1)N1CCN(c2ncnc3c2cnn3-c2ccccc2)CC1 | 29µM* | 12% | i | 5% | 1% | ?
Cc1ccc(S(=O)(=O)N(C)C)cc1NC(=O)COC(=O)C1CC1 | 7% | 4% | i | -3% | -20% | 7%
COc1ccc(N2CCN(C(=O)CN3CCN(c4nc(-c5ccc(F)cc5)cs4)CC3)CC2)cc1 | 7.3µM* | -15% | i | -8% | -2% | 5.8µM*
COc1cccc(NC(=O)c2ccc3c(O)c(S(=O)(=O)c4ccccc4)c(=O)[nH]c3c2)c1 | ? | 7% | i | 3% | 4% | 23µM*
COc1cc(C(=O)NNC(=O)C2CSC3(C)CCC(=O)N23)cc(OC)c1OC (stereo not drawn) | 3% | . | i | 5% | 9% | -13%
COC(=O)c1cc2sccc2n1Cc1ccc(F)cc1 | -8% | . | . | -2% | -27% | -21%
CCOc1ccc(N2CC(C(=O)NNC(=O)c3ccc(Br)cc3)CC2=O)cc1 (stereo not drawn) | ? | -4% | i | -1% | -32% | -28%
C[C@@H](C(=O)NCc1ccccn1)[C@@H]1C[C@@]1(C)[C@@H](NC(=O)OCc1ccccc1)c1ccccc1 | 13µM* | 8% | i | -5% | -3% | 23µM*
Cc1cccc(-c2cc(C(=O)Nc3ccncc3)c3ccccc3n2)c1 | ? | -21% | ? | -19% | -7% | ?
COc1ccc(S(=O)(=O)NCCc2csc3nc(-c4cccc(C)c4)nn23)cc1F | 21µM* | . | . | 0% | -20% | ?
Cc1ccc(Cn2ncc3c(N4CCN(c5ccccc5C)CC4)ncnc32)cc1 | 16µM* | -23% | ? | ? | -27% | 23µM*
O=C1c2ccccc2C(=O)N1CCc1c(-c2[nH]c3ccccc3c2CCN2C(=O)c3ccccc3C2=O)[nH]c2ccccc12 | 18µM* | 11% | i | -2% | -15% | 21µM*
Cc1ccc(NC(=O)Cn2c([N+](=O)[O-])cnc2C)cc1Cl | -12% | -13% | i | 2% | 9% | -6%
Cc1[nH]n2c(=O)c3c(nc2c1-c1ccc(F)cc1)CCCC3 | ? | 10%[11.3 µM] | i | 8% | 4% | 16µM*
CC1CCC(C(C)C)C(OCC(O)CNC(C)c2ccccc2)C1 (stereo not drawn) | 15µM* | ? | ? | ? | -87% | ?
SMILES | DT40 TDP1 no CPT | ATXN2 expr inh | ATXN viability | TGFb SMAD3 inh | HepG2 tox | DT40 TDP1 CPT
O=C(Nc1cccnc1)c1ccccc1Oc1ccccc1 | -16% | 2% | i | 6% | -21% | -18%
O=C(CNC(=S)N(Cc1ccccc1)Cc1ccccc1F)NCCc1ccc(Cl)cc1 | ? | -18% | i | ? | -31% | 23µM*
O=C(CCN1C(=O)c2ccccc2C1=O)N1CCN(c2ccccn2)CC1 | -12% | -4% | i | 5% | -16% | 0%
CCN(C(=O)COC(=O)c1ccc2ccccc2n1)c1c(N)n(Cc2ccccc2)c(=O)[nH]c1=O | 9% | 5% | i | -4% | 2% | -7%
CCc1nc2ccc(C(=O)NCCCn3ccnc3)cn2c1N(C)Cc1cc2ccccc2s1 | 16µM* | -20% | i | 5% | -17% | ?
COc1ccccc1/C=N/NC(=O)c1cc2c(OC)c(OC)ccc2[nH]1 | 3.3µM* | . | ? | -10% | -2% | 4.1µM*
C[C@@H](C(=O)NCCc1c[nH]c2ccccc12)[C@@H]1C[C@@]1(C)[C@@H](NC(=O)OCc1ccccc1)c1ccccc1 | 18µM* | -35% | ? | ? | -11% | 13µM*
Cc1ccc(-c2cc3c(n2-c2ccccc2F)CC(C)(C)CC3=O)cc1 | 13µM* | 12% | i | -5% | -8% | 18µM*
CCOc1ccc(NC(=S)NC23CC4CC(CC(C4)C2)C3)cc1 | ? | -19% | ? | 8% | 1% | ?
CN(CC(=O)Nc1ccc(Cl)cc1F)C1=NS(=O)(=O)c2ccccc21 | -19% | -7% | i | -9% | -12% | 9%
C[C@@H]1CN([C@H](C)CO)C(=O)CCCn2nncc2CO[C@@H]1CN(C)C(=O)c1ccccc1 | -2% | 9% | i | 15% | 0% | -22%
COc1cc(C(C(=O)NC2CCCCC2)N(CCN2CCOCC2)C(=O)C2COc3ccccc3O2)cc(OC)c1OC (stereo not drawn) | -25% | -5% | i | -2% | -1% | 7%
CC(NC(=O)CN(C)CC(=O)Nc1ccc(Cl)c(C(F)(F)F)c1)c1ccccc1 (stereo not drawn) | 23µM* | -18% | ? | -22% | -16% | 21µM*
CN(C)CCC(=O)N1C/C(=C/c2ccccc2)C(=O)/C(=C\c2ccccc2)C1 | 1.8µM* | 2.1µM* | 4.2µM* | 2µM* | -126% | 1.8µM*
